Only some compounds are listed: those with a hit (about 1.2% of all), similar ones and a draw of the others.
RGS8-Gao reg – human RGS8-Galphao interaction regulation; actives 0.34% (n = 220,000); response (percent of control binding), % at 10 µM; multiplexed bead flow cytometry, RGS8-Galphao binding; actives lie on both sides; in the data active means response below about 60% or above about 140%; inactive means in between;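 further: Galphao activated as the GDP aluminium fluoride complex binding bead-coupled RGS8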
GSH bead fluor – GSH bead compound fluorescence profile | fluorescence (KMESF) at 10 µM | actives 0.25% (n = 190,000) | AID 1776 | GSH beads flow cytometry, compound fluorescence 488/530 nm; hits give high values; in the data active means fluorescence above about 89;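 further: glutathione beads carrying GST-tagged Bcl family fusion proteins plus one bare bead set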
Avidin bead fluor – compound fluoresces at 488/530 nm on avidin beads; compound fluorescence 488/530 nm, flow cytometry; hits give high values; actives 0.38% (n = 220,000); fluorescence (KMESF) at 10 µM; in the data active means fluorescence above about 47
RGS7-Gao – regulators of human RGS7-Galphao interaction; Multiplexed bead flow cytometry, RGS7-Galphao binding; actives lie on both sides; binding response (% of control), % at 10 µM; actives 0.35% (n = 220,000); in the data active means binding response below about 49% or above about 150%; inconclusive means no clear call, values can overlap the other calls; inactive means in between;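 further: fluorescent Galphao held in activated GDP-AlF4 state binding bead-coupled RGS7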
RGS16-Gao HTS – regulators of human RGS16-Galphao interaction; O15492+P09471; bead-based flow cytometry RGS16-Galphao binding, fluorescence; actives lie on both sides; binding response (% of control), % at 10 µM; actives 0.38% (n = 220,000); AID 1441;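 further: Galphao activated by GDP with aluminum fluoride before binding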
RGS4-Gao reg – human RGS4-Galphao interaction regulation; binding response (% of control), % at 10 µM; P09471; actives 0.33% (n = 220,000); Multiplexed bead flow cytometry, RGS4-Galphao binding; actives lie on both sides; in the data active means binding response below about 49% or above about 150%; inactive means in between;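 further: fluorescent Galphao activated with aluminum fluoride binding bead-coupled RGS4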
RGS-Gao – RGS4-Galphao interaction regulator (human) | RGS4–Galpha-o binding response, % at 10 µM | shares compounds with RGS16-Gao HTS | multiplexed bead flow cytometry, RGS–Galpha-o binding | actives 99% (n = 1,600);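 further: fluorescently labeled Galpha-o bound to GDP with aluminium fluoride binding biotinylated RGS beads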
Avidin counter – interferes with biotinylated probe binding to avidin beads; streptavidin beads, fluorescein-biotin binding, flow cytometry; 1,700 tested, under 10 active; shares compounds with RGS16-Gao HTS; inhibition, % at 10 µM;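 active means inhibition above 50%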;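 further: median green fluorescence of gated singlet beads compared with DMSO control wells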
RGS8-Gao confirm – confirmation of regulators of human RGS8-Galphao interaction; actives 3% (n = 1,700); bead-based flow cytometry RGS8-Galphao binding, fluorescence; actives lie on both sides; AID 1836; binding response (% of control), % at 10 µM; shares compounds with RGS16-Gao HTS; in the data active means binding response below about 72% or above about 130%; inactive means in between;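 further: Galphao activated as GDP AlF4 complex before binding bead RGS8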
RGS7-Gao single – confirmation of regulators of human RGS7-Galphao interaction; shares compounds with RGS16-Gao HTS; bead-based flow cytometry RGS7-Galphao binding; actives lie on both sides; response (percent of control binding), % at 10 µM; actives 7.8% (n = 1,700); in the data active means response below about 75% or above about 130%; inactive means in between;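 further: fluorescent Galphao activated with GDP and aluminum fluoride binding bead-coupled RGS7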
RGS16-Gao single – confirmation of regulators of human RGS16-Galphao interaction. response (% of control binding), % at 10 µM. bead-based flow cytometry, RGS16-Galphao binding; actives lie on both sides. actives 4% (n = 1,700). shares compounds with RGS16-Gao HTS; in the data active means response below about 74% or above about 130%; inactive means in between;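 further: Galphao activated as the GDP aluminium fluoride complex binding bead-coupled RGS16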
RGS4-Gao single – RGS4-Galphao interaction regulation, single point confirmation; binding response (% of control), % at 10 µM; actives 4% (n = 1,700); shares compounds with RGS16-Gao HTS; AID 1840; RGS4-Galphao binding, multiplexed bead flow cytometry; actives lie on both sides; in the data active means binding response below about 74% or above about 130%; inactive means in between
RGS19-Gao conf – confirmation of regulators of human RGS19-Galphao interaction. shares compounds with RGS16-Gao HTS. bead-based flow cytometry RGS19-Galphao binding; actives lie on both sides. response (percent of control binding), % at 10 µM. actives 5% (n = 1,700); in the data active means response below about 50% or above about 160%; inactive means in between
Target sequence (P09471 whole entry, looked up): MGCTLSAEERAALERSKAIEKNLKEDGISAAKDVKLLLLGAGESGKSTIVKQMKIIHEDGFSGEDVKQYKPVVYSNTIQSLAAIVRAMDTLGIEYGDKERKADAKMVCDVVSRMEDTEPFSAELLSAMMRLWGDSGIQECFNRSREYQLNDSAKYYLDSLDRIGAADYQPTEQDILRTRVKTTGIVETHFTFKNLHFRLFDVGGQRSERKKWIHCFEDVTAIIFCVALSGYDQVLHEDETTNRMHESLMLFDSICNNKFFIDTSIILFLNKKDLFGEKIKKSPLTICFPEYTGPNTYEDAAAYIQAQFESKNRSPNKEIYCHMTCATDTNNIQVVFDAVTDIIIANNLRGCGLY
Target sequence (P49795 whole entry, looked up): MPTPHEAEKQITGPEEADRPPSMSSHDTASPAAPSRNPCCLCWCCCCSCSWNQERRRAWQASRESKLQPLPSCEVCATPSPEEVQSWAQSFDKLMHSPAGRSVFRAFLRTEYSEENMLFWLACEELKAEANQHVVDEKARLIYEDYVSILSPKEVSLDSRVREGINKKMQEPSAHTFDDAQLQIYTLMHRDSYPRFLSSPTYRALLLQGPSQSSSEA
Each line names hits and unclear results; the compound was inactive in the other large screens (follow-up assays come after a bar, where shown); [ ] = another dose, or the depositor's remark. Unless noted, how the calls were made is not given here.

O=C(/C=C/c1ccc(Br)o1)NCCCN1CCOCC1	none
CCOC(=O)CN(C(=O)CSc1nnc2c(n1)[nH]c1ccccc12)c1ccccc1	none
COCCNC(=O)c1cc(Sc2nnc(C)s2)nc2ccccc12	RGS8-Gao reg 60, RGS7-Gao inconclusive, RGS4-Gao reg 36 (no result: GSH bead fluor) | Avidin counter inactive | RGS8-Gao confirm inactive | RGS7-Gao single inactive | RGS16-Gao single inactive | RGS4-Gao single inactive | RGS19-Gao conf inactive
CC(=O)/C(=N/Nc1ccccc1)Sc1nnc(C(O)c2ccccc2)n1-c1ccccc1 (stereo unspecified)	RGS16-Gao HTS 18 | RGS-Gao 99 | Avidin counter inactive | RGS8-Gao confirm inactive | RGS7-Gao single inactive | RGS16-Gao single inactive | RGS4-Gao single inactive | RGS19-Gao conf inactive
O=C(CC1SC(=NCC2CCCO2)NC1=O)Nc1cccc2ccccc12 (stereo unspecified)	RGS8-Gao reg 6.6, RGS7-Gao -5.8, RGS16-Gao HTS -12, RGS4-Gao reg 11 | Avidin counter inactive | RGS8-Gao confirm inactive | RGS7-Gao single inactive | RGS16-Gao single inactive | RGS4-Gao single inactive | RGS19-Gao conf inactive
O=C(CN1CCN(c2ccccn2)CC1)Nc1ccc(Oc2ccccc2)cc1	none
O=S(=O)(NCCOc1ccccc1)c1ccc2ccccc2c1	RGS16-Gao HTS -1.5 | RGS-Gao 90
Cc1ccc(NS(=O)(=O)c2cccc(C(=O)OCC(=O)NCc3ccco3)c2)cc1	RGS8-Gao reg 178[activator], GSH bead fluor 231, RGS4-Gao reg 163[activator] | Avidin counter inactive | RGS8-Gao confirm inactive | RGS7-Gao single inactive | RGS16-Gao single inactive | RGS4-Gao single inactive | RGS19-Gao conf inactive
COc1ccccc1OCCOCCOc1c(C)cc(C)cc1Br	RGS16-Gao HTS 227[activator] | RGS-Gao 110 | Avidin counter inactive | RGS8-Gao confirm inactive | RGS7-Gao single inactive | RGS16-Gao single inactive | RGS4-Gao single inactive | RGS19-Gao conf inactive
Cc1ccc(NC(=O)c2cccc3c2-c2ccccc2C3=O)cc1C	none
C/C(=N\NC(=O)Cc1cccn1C)c1ccc2ccccc2c1	RGS8-Gao reg 36, RGS7-Gao 36 | RGS-Gao 68 | Avidin counter inactive | RGS8-Gao confirm inactive | RGS7-Gao single inactive | RGS16-Gao single inactive | RGS4-Gao single inactive | RGS19-Gao conf inactive
CCn1c(SCC(=O)Nc2c(C#N)cnn2-c2ccccc2)nnc1-c1cccs1	RGS7-Gao inconclusive (no result: GSH bead fluor)
O=C(O)[C@H]1Cc2ccccc2CN1S(=O)(=O)c1ccc(F)cc1	RGS7-Gao inconclusive (no result: GSH bead fluor) | Avidin counter inactive | RGS8-Gao confirm inactive | RGS7-Gao single inactive | RGS16-Gao single inactive | RGS4-Gao single inactive | RGS19-Gao conf inactive
O=C1/C(=C/c2cccnc2)SC(=S)N1c1ccc(F)cc1	RGS16-Gao HTS 178[activator] | RGS-Gao 109 | Avidin counter inactive | RGS8-Gao confirm inactive | RGS7-Gao single inactive | RGS16-Gao single inactive | RGS4-Gao single inactive | RGS19-Gao conf inactive
